A short description of experiment [1]: A549 cell viability effects, profiling panel, calcein-AM fluorescence, 48 h, basal (AID 1162). Conditions: higher = more signal.
A short description of experiment [2]: adipocyte viability effects, profiling panel, cell-based, 3T3-L1 adipocytes, calcein-AM fluorescence, 48 h, basal (AID 1163). Conditions: 3T3-L1 adipocytes viability, higher = more signal.
A short description of experiment [3]: HepG2 cell viability effects, profiling panel, calcein-AM fluorescence, 48 h, basal (AID 1164). Conditions: higher = more signal.
The nature of experiment [4]: MM1S cell viability effects, profiling panel, calcein-AM fluorescence, 48 h, basal (AID 1165).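 Also: viability of MM1S multiple myeloma cells under basal unstimulated conditions.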 As to conditions: higher = more signal.
Experiment [5] in a line: basal RPMI8226 viability, no added stimulus, profiling panel, cell-based, calcein-AM fluorescence, 48 h, PK04 Diversity Set (AID 1166).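 Also: cells grown under basal conditions without added stimulus.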 Conditions: RPMI8226 myeloma viability, higher = more signal.
Experiment [6] in a line: basal HepG2 mitochondrial membrane potential changes, profiling panel, cell-based, JC-1 fluorescence, 24 h, 100 nL compound (AID 1167). As to conditions: higher = more signal.
A short description of experiment [7]: basal 3T3-L1 adipocyte mitochondrial potential changes, profiling panel, cell-based, JC-1 fluorescence, 3T3-L1 adipocytes, 24 h, 100 nL compound (AID 1168). Conditions: JC-1 mitochondrial fluorescence, higher = more signal, called active from +8 up or from −8 down.
Experiment [8] can be described thus: basal RPMI8226 mitochondrial membrane potential changes, profiling panel, cell-based, JC-1 fluorescence, 24 h, 100 nL compound (AID 1169). As to conditions: RPMI8226 myeloma, JC-1 mitochondrial potential fluorescence, higher = more signal.
Experiment [9] is described as follows: basal MM1S mitochondrial membrane potential changes, profiling panel, cell-based, JC-1 fluorescence, 24 h, 100 nL compound (AID 1170). As to conditions: higher = more signal.
A short description of experiment [10]: A549 lung cancer cell viability effects, profiling panel, resazurin fluorescence, 24 h, PK04 Diversity Set (AID 1171). Conditions: higher = more signal, called active from +8 up or from −8 down. (The colour change of resazurin is a common sign of viable cells or microbes.)

Molecules are shown by their SMILES. Calls of active or inactive are those of the source.
Also: test concentration not given here.

In the case of `CN(C)c1ccc(C(O)C2C=CC3C(=O)N(c4ccccc4)C(=O)C3N2Nc2ccccc2F)cc1` (stereo not given), the z-score in [1] is -0.225; in experiment [2], -0.528; in [3] it was -0.799; in experiment [4] it was -0.343; in experiment [5], -1.18; in experiment [6], -2.24. For the same compound, the z-score in experiment [7] is -1.08 (inactive); in [8], 0.109; in experiment [9], -0.0359; in [10], -0.416 (inactive).

In the case of `CC(C)(C)OC(=O)CC[C@]1(C(N)=O)COC(c2ccc(OCCCO)cc2)=N1`, the z-score in experiment [1] is 0.371; in [2], 0.0132; in experiment [3], 0.0668; in experiment [4], 0.909; in experiment [5], -0.881; in [6] it was -0.143. The z-score in experiment [7] was -0.0265 (inactive); in experiment [8], 0.484; in [9] it was -0.284; in experiment [10] it was -1.05 (inactive).

On to `C[C@H](c1ccccc1)N1C(=O)[C@H]2[C@H]3[C@H](O)[C@H](O)CC(=O)[C@@H]3CC[C@H]2C1=O`, for which the z-score in experiment [1] is -0.311; in experiment [2], -0.0863; in [3] it was -0.254; in [4], -0.0752; in [5] it was 0.299; in [6] it was 0.032. The z-score in experiment [7] is -0.239 (inactive); in experiment [8], -0.0521; in [9] it was 0.25; in experiment [10], -0.164 (inactive).

On to `CC(=O)OC[C@H]1O[C@@H](ON=C(C)CCN2CCc3nc(-c4ccccc4)c(-c4ccccc4)cc3C2)[C@H](OC(C)=O)[C@@H](OC(C)=O)[C@@H]1OC(C)=O`, for which the z-score in experiment [1] is -0.21; in experiment [2] it was 0.565; in [3], 0.69; in experiment [4], -0.0213; in experiment [5], -0.162; in [6], 1.11. For the same compound, the z-score in [7] is -1.19 (inactive); in [8] it was -0.522; in [9] it was 0.231; in experiment [10] it was -0.282 (inactive).

Take `Cc1cc(C)c(-c2cc([C@H](C)ON=C3[C@H]4CCn5c(=O)n(-c6ccccc6)c(=O)n5[C@H]4[C@H](O)[C@@H]4O[C@H]34)on2)c(C)c1`: the z-score in experiment [1] is -0.605; in [2] it was -0.91; in experiment [3], -0.887; in experiment [4], -2.95; in [5], -3.87; in experiment [6], 0.668. Besides, the z-score was -0.803 (inactive) in experiment [7], -1.24 in experiment [8], -2.39 in [9] and -0.776 (inactive) in experiment [10].

Regarding `COc1ccccc1CN1C(=O)c2ccccc2[C@@]2(Cc3ccccc3N(C(C)C)C2=O)[C@@H]1c1ccc(CO)cc1`, the z-score is 0.212 in experiment [1]; 0.423 in [2]; 1.29 in experiment [3]; -0.19 in experiment [4]; 0.931 in [5]; 0.881 in experiment [6]. Also, the z-score in [7] is 0.576 (inactive); in experiment [8], 0.563; in experiment [9] it was 0.374; in [10], -1.64 (inactive).

In the case of `CN1C(=O)C2C=CC(C(O)c3ccc(Br)cc3)N(N(c3ccccc3)c3ccccc3)C2C1=O` (stereo not given), the z-score in [1] is 1.78; in experiment [2], -0.658; in [3], 1.37; in experiment [4], 0.0222; in experiment [5], -0.574; in experiment [6], 0.232. Further, the z-score is -1.07 (inactive) in experiment [7], 0.343 in experiment [8], -0.654 in experiment [9] and -0.335 (inactive) in experiment [10].

For the compound `CN(C)C(=O)[C@@]1(Cc2ccccc2)N=C(c2ccc(OCCCO)cc2)O[C@H]1c1ccccc1CN=[N+]=[N-]`, the z-score is -0.309 in experiment [1]; -0.562 in experiment [2]; -0.903 in [3]; -0.74 in [4]; -2.6 in [5]; -0.12 in experiment [6]. Further, the z-score in [7] was -0.775 (inactive); in [8], -0.913; in [9] it was -0.589; in experiment [10] it was -0.348 (inactive).

In the case of `C[C@@H](c1ccccc1)N1C(=O)[C@H]2[C@H]3[C@H](O)C=CC(=O)[C@@H]3CC[C@H]2C1=O`, the z-score in experiment [1] was -0.0257; in experiment [2], 0.0344; in [3] it was 0.628; in experiment [4], -0.438; in experiment [5], -0.136; in experiment [6], 0.457. Also, the z-score in experiment [7] is 0.715 (inactive); in [8] it was 0.04; in [9] it was 0.711; in experiment [10], 0.165 (inactive).

As to `NC(=O)NCC#Cc1ccc2c(c1)[C@]1(C(=O)N2)[C@H](c2ccc(O)cc2)N2[C@H](c3ccccc3)[C@H](c3ccccc3)OC(=O)[C@H]2[C@@H]1C(=O)N1CCCCCCC1`, the z-score is 1.21 in experiment [1]; 0.139 in experiment [2]; 1.23 in [3]; 0.561 in [4]; 0.597 in experiment [5]; -1.08 in experiment [6]. Moreover, the z-score in experiment [7] is 1.04 (inactive); in [8], -0.578; in experiment [9] it was -0.413; in experiment [10], -0.118 (inactive).

On to `CC(C)(C)OC(=O)CC[C@]1(C(=O)NCc2ccccc2)N=C(c2ccc(OCCCO)cc2)O[C@H]1c1ccccc1`, for which the z-score is -1.02 in experiment [1]; 0.587 in experiment [2]; -0.329 in [3]; -1.99 in [4]; -1.14 in experiment [5]; 0.956 in experiment [6]. For the same compound, the z-score in experiment [7] is -1.1 (inactive); in experiment [8], -0.762; in experiment [9] it was -0.531; in [10] it was 0.198 (inactive).

Take `C=CC[C@@H]1C=C[C@H](ON=C(C)CCN2CCc3nc(CC)c(CC)cc3C2)[C@@H](CO)O1`: the z-score was 1.36 in experiment [1]; 1.06 in experiment [2]; -1.47 in [3]; -0.727 in experiment [4]; 0.121 in experiment [5]; 3.09 in experiment [6]. Besides, the z-score in experiment [7] is -1.31 (inactive); in experiment [8] it was 0.0868; in [9], -0.587; in experiment [10], 0.097 (inactive).

For the compound `COC(=O)[C@H](C)NC(=O)CCC1CC(OC(=O)NCc2ccc3c(c2)OCO3)CC2(CCCC(COC(=O)NCCOc3ccccc3)O2)O1` (stereo not given in full), the z-score in experiment [1] was 1.99; in experiment [2] it was 0.714; in experiment [3], 0.748; in experiment [4] it was 0.0937; in experiment [5], 0.487; in experiment [6], 0.916. Also, the z-score in experiment [7] is 1.67 (inactive); in [8], -0.647; in experiment [9], -1.09; in [10], 0.294 (inactive).

With `CN(C)CCCNC(=O)[C@@H]1c2ccccc2C(=O)N(Cc2cc(F)cc(C(F)(F)F)c2)[C@H]1c1ccc(CO)cc1`, the z-score was -0.276 in [1]; 0.239 in experiment [2]; -0.318 in experiment [3]; 0.137 in [4]; 0.606 in [5]; 1.3 in experiment [6]. The z-score is -0.557 (inactive) in experiment [7], 0.735 in experiment [8], -0.195 in experiment [9] and 0.0923 (inactive) in [10].

For `C#C[C@@H]1Oc2ccccc2S(=O)(=O)N2CCC[C@H]12`, the z-score is -0.244 in [1]; -0.0897 in experiment [2]; -0.48 in experiment [3]; 0.0671 in [4]; -1.71 in experiment [5]; -0.998 in [6]. Besides, the z-score was 0.121 (inactive) in experiment [7], 0.51 in experiment [8], 0.193 in experiment [9] and -0.884 (inactive) in [10].

Turning to `COCCOC(=O)N1C(=O)[C@@]2(c3cc(C#CCNC(N)=O)ccc31)[C@H](c1ccccc1OCCO)N1[C@H](c3ccccc3)[C@H](c3ccccc3)OC(=O)[C@H]1[C@@H]2C(=O)N1CCN(c2ncccn2)CC1`, the z-score is 0.0249 in experiment [1]; 0.457 in experiment [2]; 1.37 in experiment [3]; 0.541 in [4]; 1.12 in experiment [5]; -1.76 in experiment [6]. Also, the z-score was 0.856 (inactive) in experiment [7], -0.847 in experiment [8], -0.859 in experiment [9] and -1.27 (inactive) in experiment [10].

The values are drawn from PubChem BioAssay.
